Assay results: PubChem BioAssay AID1159580 (chemical genetic matrix, 2015)
“And” between values parts separate entries of the source, which are not always exact repeats. Equal entries are not always repeated. Among all 5,500 compounds or so, about 2,000 (36%) were called active. Inconclusive results (about 18%) are left out. Cut-off read from the data, not from the text of the source: active = normalized growth mostly below about 0.91 (no sharp cut-off); inconclusive = no clear call, values can overlap the other calls; inactive = mostly above about 0.92. This is one part of the list.

Test: chemical genetic growth profiling, strain panel (AID 1159580);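 note: tested at 20 µM; growth read once vehicle control cultures reached saturation at 30 °C; 1 = growth at the plate median or of vehicle wells; lower values mean less growth of the strain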
Settings: S. cerevisiae deletion strains, growth OD

Measured: normalized growth

C[C@H]1COc2c(N3CCN(C)CC3)c(F)cc3c(=O)c(C(=O)O)cn1c23
active: locus YCL011C, strain gbp2, hits give low values 0.259
inactive: locus YAL013W, strain DEP1, hits give low values 1 | locus YAL021C, strain ccr4, hits give low values 1.02 | locus YAL026C, strain drs2, hits give low values 1.03 | locus YAL030W, strain snc1, hits give low values 1.02 | locus YBR009C, strain hhf1, hits give low values 1.01 | locus YBR021W, strain FUR4, hits give low values 0.995 | locus YBR023C, strain chs3, hits give low values 1.02 | locus YBR171W, strain sec66, hits give low values 1.04 | locus YBR229C, strain ROT2, hits give low values 1 | locus YBR231C, strain swc5, hits give low values 1.02 | locus YBR279W, strain paf1, hits give low values 1.02 | locus YCL016C, strain dcc1, hits give low values 1.02 | locus YCL029C, strain bik1, hits give low values 1.02 | locus YCL061C, strain MRC1, hits give low values 1.04 | locus YCL069W, strain vba3, hits give low values 1.02 | locus YCR088W, strain abp1, hits give low values 1.02 | locus YDL005C, strain med2, hits give low values 1.04 | locus YDL035C, strain GPR1, hits give low values 1.02 | locus YDL040C, strain nat1, hits give low values 1.02 | locus YDL074C, strain BRE1, hits give low values 1.01 | locus YDL101C, strain DUN1, hits give low values 0.999 | locus YDL134C, strain PPH21, hits give low values 1.01 | locus YDL185W, strain tfp1, hits give low values 1.02 | locus YDL192W, strain arf1, hits give low values 1.02 | locus YDR001C, strain nth1, hits give low values 1.02 | locus YDR069C, strain doa4, hits give low values 1.04 | locus YDR101C, strain arx1, hits give low values 1.01 | locus YDR137W, strain rgp1, hits give low values 0.989 | locus YDR150W, strain NUM1, hits give low values 0.999 | locus YDR159W, strain sac3, hits give low values 1.03 | locus YDR162C, strain NBP2, hits give low values 0.989 | locus YDR195W, strain ref2 0.993 | locus YDR297W, strain sur2, hits give low values 1.02 | locus YDR318W, strain mcm21, hits give low values 1.02 | locus YDR334W, strain swr1, hits give low values 1.01 | locus YDR335W, strain msn5, hits give low values 1.02 | locus YDR388W, hits give low values 1.01 | locus YDR392W, strain spt3, hits give low values 1.04 | locus YDR502C, strain sam2, hits give low values 1.01 | locus YEL003W, strain gim4, hits give low values 1.01 | locus YEL037C, strain rad23, hits give low values 1.03 | locus YEL061C, strain CIN8 (second series), hits give low values 1.04 | locus YEL061C, strain CIN8, hits give low values 0.993 | locus YER015W, strain faa2, hits give low values 1.01 | locus YER016W, strain bim1, hits give low values 1.02 | locus YER110C, hits give low values 1.02 | locus YER111C, strain swi4, hits give low values 1.03 | locus YER155C, strain BEM2 (second series), hits give low values 1.03 | locus YER155C, strain BEM2, hits give low values 1.01 | locus YER167W, strain BCK2, hits give low values 1 | locus YFR010W, strain ubp6, hits give low values 1.03 | locus YGL078C, strain dbp3, hits give low values 1.02 | locus YGL086W, strain mad1, hits give low values 1.01 | locus YGL167C, strain pmr1, hits give low values 1.03 | locus YGL173C, strain kem1, hits give low values 1.01 | locus YGL227W, strain vid30, hits give low values 1.02 | locus YGL240W, strain doc1, hits give low values 1.02 | locus YGL248W, strain PDE1, hits give low values 1 | locus YGL253W, strain hxk2, hits give low values 1.01 | locus YGR078C, strain PAC10, hits give low values 0.998 | locus YGR135W, strain pre9, hits give low values 1.01 | locus YGR229C, strain SMI1, hits give low values 0.989 | locus YGR252W, strain gcn5, hits give low values 0.996 | locus YHR013C, strain ard1, hits give low values 1.02 | locus YHR027C, strain rpn1, hits give low values 1.01 | locus YHR030C, strain SLT2, hits give low values 1.01 and 0.977 | locus YHR079C, strain IRE1 (second series), hits give low values 1.01 | locus YHR079C, strain IRE1, hits give low values 0.991 | locus YHR094C, strain hxt1, hits give low values 1.01 | locus YHR129C, strain ARP1, hits give low values 1.01 | locus YHR142W, strain chs7, hits give low values 1.02 | locus YHR200W, strain rpn10, hits give low values 1.02 | locus YIL066C, strain RNR3, hits give low values 1 | locus YIL073C, strain SPO22, hits give low values 1.05 | locus YIL125W, strain kgd1, hits give low values 1.01 | locus YIR030C, strain dcg1, hits give low values 1.03 | locus YJL092W, strain hpr5, hits give low values 1.03 | locus YJL095W, strain BCK1 (second series), hits give low values 1.02 | locus YJL095W, strain BCK1, hits give low values 1.02 and 0.996 | locus YJL115W, strain asf1, hits give low values 1.04 | locus YJL129C, strain trk1, hits give low values 1.04 | locus YJL134W, strain LCB3, hits give low values 1 | locus YJL154C, strain vps35, hits give low values 1.01 | locus YJL164C, strain tpk1, hits give low values 1.01 | locus YJL166W, strain qcr8, hits give low values 1.02 | locus YJL168C, strain set2, hits give low values 1.01 | locus YJL187C, strain SWE1 (second series), hits give low values 1.01 | locus YJL187C, strain SWE1, hits give low values 1.01 | locus YJR043C, strain POL32, hits give low values 0.998 | locus YJR066W, strain TOR1, hits give low values 0.944
